Test [1] concerns Brachyury (BRA) Protein Expression, Deisenroth Lab, TBXT (gene 6862). In words: CCTE_Deisenroth_DEVTOX-GLR_legacy_Bra: (Legacy) CCTE's DevTox GLR-Endo Assay Evaluation of Brachyury (BRA) Protein Expression, Deisenroth Lab (AID 2284329). In short, it runs like this: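 Human pluripotent RUES2-GLR line was exposed twice during 48 h differentiation to a 10-point series, 1 nM - 200 uM. Fraction of Bra-positive cells was scored by imaging against pluripotent baseline and fitted after 0.2% DMSO subtraction.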

Test [2] can be described thus: CCTE_Deisenroth_DEVTOX-GLR_legacy_CellCount: (Legacy) Viability Assessment in CCTE's DevTox GLR-Endo Assay, Deisenroth Lab (AID 2284331). Particulars: actives raise or lower the signal. In short, it runs like this:
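RUES2-GLR human pluripotent cells were seeded 24 h, then differentiated 48 h with two compound doses at 24 h intervals (10-point, 1 nM - 200 uM). Fixed nuclei were imaged and counted; bidirectional fitting versus 0.2% DMSO.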

Test [3] has as its system SRY-box transcription factor 17 (SOX17) Protein Expression, Deisenroth Lab, SOX17 (gene 64321). The test can be described thus: CCTE_Deisenroth_DEVTOX-GLR_legacy_Sox17: (Legacy) CCTE's DevTox GLR-Endo Assay Evaluation of SRY-box transcription factor 17 (SOX17) Protein Expression, Deisenroth Lab (AID 2284341). Particulars: actives raise or lower the signal. In short, it runs like this:
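Percent SOX17-positive cells, scored by high-content imaging as mean intensity exceeding pluripotent-control median by 5x BMAD, divided by cell count. Human RUES2-GLR endoderm differentiation, 48 h, two exposures 24 h apart, 1 nM–200 uM; DMSO-referenced bidirectional fitting.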

Test [4] relates to SRY-box transcription factor 2 (SOX2) Protein Expression, Deisenroth Lab, SOX2 (gene 6657). The test can be described thus: CCTE_Deisenroth_DEVTOX-GLR_legacy_Sox2: (Legacy) CCTE's DevTox GLR-Endo Assay Evaluation of SRY-box transcription factor 2 (SOX2) Protein Expression, Deisenroth Lab (AID 2284346). In short, it runs like this: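 hPSC RUES2-GLR, 384-well; 24 h seed → 48 h endoderm differentiation, 2 doses q24h, 1 nM–200 uM. Fix, nuclear dye, 5 fields/well. Sox2+ cells/cell count; cell positive if >5x BMAD over endoderm ctrl; gain direction vs DMSO.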

The test system is the same in test [5]. In words: CCTE_Deisenroth_DEVTOX-GLR_Endo_SOX2: CCTE's DevTox GLR-Endo Assay Evaluation of SRY-box transcription factor 2 (SOX2) Protein Expression, Deisenroth Lab (AID 2284412; active means hit-call score of the fitted dose curve at least 0.9, where 1 is the maximum). In short, it runs like this:
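RUES2-GLR human pluripotent cells were seeded 24 h, then differentiated 48 h with two chemical exposures 24 h apart. Cells were fixed, nuclei stained and imaged by high-content microscopy. Endpoint is %SOX2+ cells over cell count, minus 0.2% DMSO control; 10-point series 1 nM–200 uM.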

Test [6] deals with SRY-box transcription factor 17 (SOX17) Protein Expression, Deisenroth Lab, SOX17 (gene 64321). In words: CCTE_Deisenroth_DEVTOX-GLR_Endo_SOX17: CCTE's DevTox GLR-Endo Assay Evaluation of SRY-box transcription factor 17 (SOX17) Protein Expression, Deisenroth Lab (AID 2284413). In short, it runs like this:
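Seed RUES2-GLR cells 24 h; start endoderm differentiation; dose at 0 and 24 h (1 nM - 200 uM, 10 points); fix at 48 h, stain nuclei, image 5 fields/well; compute SOX17+/total cells vs 0.2% DMSO.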

Test [7] deals with Brachyury (BRA) Protein Expression, TBXT (gene 6862). The test can be described thus: CCTE_Deisenroth_DEVTOX-GLR_Endo_BRA: CCTE's DevTox GLR-Endo Assay Evaluation of Brachyury (BRA) Protein Expression, Deisenroth Lab (AID 2284417). In short, it runs like this:
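Endpoint is the fraction of BRA reporter-positive cells over total nuclei, corrected by subtracting the 0.2% DMSO value. Chemicals (1 nM - 200 uM, 10 points) were dosed twice during 48 h differentiation of RUES2-GLR cells, read by imaging.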

Test [8] can be described thus: CCTE_Deisenroth_DEVTOX-GLR_Endo_CellCount: Viability Assessment in CCTE's DevTox GLR-Endo Assay, Deisenroth Lab (AID 2284420). In short, it runs like this: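 Measured 48 h after dosing: fluorescent nuclei counted by imaging in human RUES2-GLR cells under defined differentiation media, tested at 1 nM - 200 uM. Values are percent cell-count change relative to 0.2% DMSO.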

In test [9] the test system is SRY-box transcription factor 2 (SOX2) Protein Expression, Deisenroth Lab, SOX2 (gene 6657). The test can be described thus: CCTE_Deisenroth_DEVTOX-GLR_Pluri_SOX2: CCTE's DevTox GLR-Pluri Assay Evaluation of SRY-box transcription factor 2 (SOX2) Protein Expression, Deisenroth Lab (AID 2284428). In short, it runs like this:
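Percent SOX2+ RUES2-GLR cells, determined by fluorescence microscopy after 48 h and two 24-h-interval chemical exposures spanning 1 nM–200 uM, served as the endpoint. Values are expressed relative to 0.2% DMSO; total cell counts assessed viability.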

For test [10], the system named is Brachyury (BRA) Protein Expression, Deisenroth Lab, TBXT (gene 6862). The test can be described thus: CCTE_Deisenroth_DEVTOX-GLR_Pluri_BRA: CCTE's DevTox GLR-Pluri Assay Evaluation of Brachyury (BRA) Protein Expression, Deisenroth Lab (AID 2284429; active means hit-call score of the fitted dose curve at least 0.9, where 1 is the maximum). In short, it runs like this:
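An inducible fluorescent BRA reporter in RUES2-GLR cells tracks mesoderm differentiation. Compounds (10 concentrations, 1 nM - 200 uM) are dosed twice within a 48-h differentiation. The endpoint subtracts the 0.2% DMSO control from percent BRA+ cells.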

Test [11] can be described thus: CCTE_Deisenroth_DEVTOX-GLR_Pluri_CellCount: Viability Assessment in CCTE's DevTox GLR-Pluri Assay Evaluation of Total Cell Counts, Deisenroth Lab (AID 2284430). In short, it runs like this: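 RUES2-GLR human pluripotent cells, seeded 24 h, then differentiated 48 h with two chemical exposures 24 h apart; 10-point series 1 nM - 200 uM. Fixed, nuclear-stained, imaged (5 fields/well); nuclei count as % change vs 0.2% DMSO.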

Inconclusive results are not listed. Activity calls are given as the source filed them. How the source made its calls, unless noted: active means hit-call score of the fitted dose curve at least 0.9, where 1 is the maximum; inactive means score below 0.9.

For the compound `Oc1cc(O)c2c(c1)O[C@H](c1ccc(O)c(O)c1)[C@@H](O)C2`, the compound was classed as inactive in test [1], in [4], in test [5] and in test [11]. The half-maximal activity concentration (AC50) in test [2] is 167 µM (active); in [3], 144 µM (active); in test [6] it was 146 µM (active); in test [7] it was 0.000133 µM (active); in test [8], 167 µM (active); in test [9], 5.13 µM (active). Also, in test [10], the half-maximal activity concentration (AC50) was 157 µM (active).

As a reminder, the AC50 is the concentration giving half of the maximal activity seen.

For the origin of these results see PubChem BioAssay (EPA / NIEHS).
